# Laboratory results reported in PubChem BioAssay AID652257 (The Scripps Research Institute Molecular Screening Center, 2013).
# Values joined by “and” are separate entries in the source; they are usually repeats but may differ in a detail not shown here. Identical values can stand only once. Screen size: about 370,000 compounds; about 4,800 (1.3%) were called active. The full list was thinned out, with actives kept by preference. A number with no mark means an inactive call.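 How the source made its calls: active means inhibition above about 21% made by adding two undisclosed values (limit read from the data); inactive means the rest.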
# Biological target: Protein arginine N-methyltransferase 1 (Homo sapiens) (UniProt Q99873)
# Test: human PRMT1 activity-probe blockers – biochemical, fluorescence polarization, primary screen (AID 652257)
# Settings: recombinant PRMT1, activity-based probe fluorescence polarization; at 2.79 µM; stronger effect = higher value
# Sequence of Protein arginine N-methyltransferase 1 (Homo sapiens) (Q99873 whole entry, looked up): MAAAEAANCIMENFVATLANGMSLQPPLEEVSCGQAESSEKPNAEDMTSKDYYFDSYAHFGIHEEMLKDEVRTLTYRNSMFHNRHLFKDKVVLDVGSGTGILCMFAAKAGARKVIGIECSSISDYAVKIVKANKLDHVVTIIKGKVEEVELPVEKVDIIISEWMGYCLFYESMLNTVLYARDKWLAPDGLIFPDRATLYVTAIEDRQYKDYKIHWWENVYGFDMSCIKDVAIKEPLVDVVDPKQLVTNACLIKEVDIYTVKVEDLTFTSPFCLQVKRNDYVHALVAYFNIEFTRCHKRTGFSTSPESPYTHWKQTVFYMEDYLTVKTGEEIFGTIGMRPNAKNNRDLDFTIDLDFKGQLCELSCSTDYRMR
row,Compound,inhibition
1,CCS(=O)(=O)Nc1cc(C(=O)OC)ccc1C(=O)OC,4.51%
2,CSc1cc(C)[nH]c(=O)n1,2.31%
3,c1ccc2c(C[n+]3csc4ccccc43)cccc2c1,31.2% (active)
4,O=C(CSc1nc2ccccc2n1Cc1ccccc1Cl)N/N=C\c1c[nH]c2ccccc12,-0.85%
5,O=C(COC(=O)Cn1cnc2ccccc2c1=O)NCC12CC3CC(CC(C3)C1)C2,-1.36%
6,CCOC(=O)C1(Cc2cccc(OC)c2)CCCN(C(=O)CCSC)C1 (centres undefined),2.68%
7,CC(C(=O)Nc1ccc(O)c(C(=O)O)c1)N1C(=O)/C(=C/c2cccs2)SC1=S (centres undefined),26.4% (active)
8,COC(=O)c1ccc(/C=N/N2C(C)CCCC2C)cc1 (centres undefined),-0.34%
9,O=C(c1cc(-c2ccco2)nc2ccccc12)N(Cc1nnc(-c2ccc(Cl)cc2)o1)C1CC1,22.5% (active)
10,Cc1ccc(S(=O)(=O)N2CCN(C(=O)c3ccccc3-c3nc4ccccc4s3)CC2)c(C)c1,6.86%
11,O=S(=O)(c1ccccc1)N1CCC(c2nc3ccccc3o2)CC1,-3.15%
12,CSc1sc(C(=O)NC(=O)NCc2cccnc2)c(C)c1-c1ccon1,1.09%
13,CC1Cc2ccccc2N1CC(=O)Nc1ccc(S(N)(=O)=O)cc1 (centres undefined),-0.96%
14,CCOCCn1c(C(C)C)nc2ccccc21,-1.59%
15,COC(=O)C1CN(CC(C)C)CCS(=O)(=O)N1Cc1ccc(F)cc1 (centres undefined),1.47%
16,O=C(C(=O)N1CCN(c2ccccc2)CC1)c1ccc2c(c1)OCO2,0.48%
17,O=C(Nc1nc(-c2ccco2)c(-c2ccco2)s1)c1ccco1,51.8% (active)
18,O=C(Nc1cccc(Cl)c1)c1cc(S(=O)(=O)N2CCCCC2)c[nH]1,3.07%
19,CCCCC(=O)NC(c1ccc(OC)c(OC)c1)c1ccc2cccnc2c1O (centres undefined),-1.04%
20,O=C(Nc1ccc2cn[nH]c2c1)c1ccc(S(=O)(=O)N2CCOCC2)cc1,3.18%
21,CC1CCC(NS(=O)(=O)c2ccc3c(c2)CC(=O)N3)CC1 (centres undefined),2.71%
22,CCOc1ccc(-n2c(SCC(=O)Nc3cc(C)c(NC(=O)c4ccccc4)cc3OC)nnc2-c2cccs2)cc1,2.3%
23,c1ccc(C2CNCc3c2ccc2ccccc32)cc1 (centres undefined),2.21%

row,Compound,inhibition
1,Cc1cccnc1NC(=O)Cn1c(=O)oc2ccccc21,5.97%
2,N#CCC[C@H]1CC[C@]2(CCCN(Cc3ccc(Cl)cc3)C2)O1,1.93%
3,CCC(c1nnnn1Cc1ccco1)N(Cc1cc2cc(OC)ccc2[nH]c1=O)C1CCCCC1 (centres undefined),35.9% (active)
4,CC(CCN1CCC(C(O)(c2ccccc2)c2ccccc2)CC1)Oc1ccc(C(F)(F)F)cc1 (centres undefined),0.57%
5,CC(=NC1CCN(Cc2ccccc2)CC1)c1c(O)[nH]c(=O)[nH]c1=O,1.82%
6,CC(C)(C)c1ccc(CSc2nnc(-c3cccs3)o2)cc1,-1.14%
7,Cc1cc(=O)[nH]c2nnnn12,-0.07%
8,COc1ccc(N2C(=O)CC(N3CCC(C(N)=O)CC3)C2=O)cc1 (centres undefined),62.3% (active)
9,CN(CC(=O)Nc1ccc(C(N)=O)cc1)S(=O)(=O)c1ccc2c(c1)OCCO2,-3.91%
10,O=C(CSc1ccc(/C=N/NC(=O)c2cccc(F)c2)o1)Nc1ccccc1,2.86%
11,COc1ccc(Nc2nc(-c3cccnc3)nc3ccccc23)cn1,25.2% (active)
12,COC(=O)c1ccc(NCc2cc(O)ccc2O)cc1,28.5% (active)
13,Cc1cccc(NC(=O)CSc2nc3c(c(=O)[nH]2)CCCC3)c1C,-0.58%
14,CNC(=S)NNC(=O)c1ccc(N(C)C)cc1,-0.78%
15,O=C(CN1CCN(c2ccccc2O)CC1)NC(=O)NCc1ccccc1,-0.8%
16,C1CC1Cc1noc(CN2CCN(CC3CC3)CC2)n1,-0.03%
17,CC1CCN(c2ccc(C(=O)O)cc2NS(=O)(=O)c2ccc(Br)s2)CC1,-1.42%
18,Cc1ccc(-c2ccc(/C=C(\C#N)C(N)=S)o2)c([N+](=O)[O-])c1,34.7% (active)
19,CC(C)c1ccc(C2C(C#N)=C(N)Oc3c2oc(CO)cc3=O)cc1 (centres undefined),2.64%
20,CC(C)(C)OC(=O)NCc1cc(F)ccc1/C=C/S(=O)(=O)NCCc1ccccc1,-0.49%
21,NS(=O)(=O)c1cccc(NC(=O)COC(=O)/C=C/c2ccco2)c1,8.16%
22,CC(=O)N1C(=O)/C(=C2\SC(=S)N(NC(=O)c3ccc(O)cc3)C2=O)c2ccccc21,37.7% (active)
23,COC(=O)[C@]1(Cc2ccccc2)NC=C(C(=O)c2ccccc2)[C@@H]1c1cccc(OC)c1,2.58%

row,Compound,inhibition
1,COC(=O)C(C(=O)OC)c1ccccc1NS(=O)(=O)c1cccc2ccccc12,-4.23%
2,Cc1ccc(-n2c(N)c(C(=O)N3CCOCC3)sc2=S)c(C)c1,2.33%
3,CC(C)[C@@H](C)/C=C/[C@@H](C)[C@H]1CC[C@@H]2[C@]1(C)CCC1[C@]23C=C[C@]2(C[C@@H](O)CC[C@]12C)N(c1ccc([N+](=O)[O-])cn1)O3 (some centres undefined),1.5%
4,O=C(Nc1ccccc1Cl)/C(Cl)=C(\Cl)S(=O)c1ccccc1 (centres undefined),80.3% (active)
5,C=CCN1C(=O)[C@@H](CC(=O)NCCCCc2ccccc2)[C@]2(C(=O)OCC)CCCCC/C=C/12,1.83%
6,COc1ccc(N(CC(=O)N2CCOCC2)S(=O)(=O)c2ccccc2)cc1Cl,3.25%
7,COC(=O)c1cc(C(=O)OC)cc(N2C(=O)CC(N3CCN(c4ccccc4)CC3)C2=O)c1 (centres undefined),3.3%
8,CNc1cncc(-c2ccc(NS(C)(=O)=O)cc2)n1,4.53%
9,O=C(CN1CCN(c2ccc(O)cc2)CC1)NC1CCCc2ccccc21 (centres undefined),26.1% (active)
10,CCOc1ccc(C(=O)CCN2CCOCC2)cc1,21.4% (active)
11,Oc1c(C(c2cccs2)N2CCN(c3ccc(F)cc3)CC2)sc2ncnn12 (centres undefined),-2.78%
12,O=C(O)CCN1C(=O)CC2(CCCCC2)C1=O,0.48%
13,COC[C@@H]1CCCN1c1ccc2c(c1)O[C@H](C)CCN(C1CC1)S2(=O)=O,-6.48%
14,CCOc1ccc(N(CC(=O)Nc2c(C)n(C)n(-c3ccccc3)c2=O)S(=O)(=O)c2ccc(Cl)s2)cc1,-5.48%
15,COC(=O)c1cccc(Cn2ccc3ccc(-c4ccc5ccn(C(=O)C6CCCCC6)c5c4)cc32)c1,3.39%
16,O=C(CCl)NC1CCCCN(Cc2cccc(C(F)(F)F)c2)C1=O (centres undefined),3.41%
17,CCOC(=O)C1CCN(C(=O)C(C)(C)NC(=O)Nc2ccc(F)c(F)c2)CC1,-1.45%
18,COc1ccc(-c2cc(-c3nnc(SCC(=O)Nc4cccc5ccccc45)n3N)[nH]n2)cc1,2.25%
19,Cc1ccc(-c2nnc(SCC(=O)Nc3ccc(Oc4ccccc4)cc3)n2Cc2ccco2)cc1,4.18%
20,C#CCNC(=O)C[C@H]1C[C@@]2(C(=O)OC)C(=C[C@H](C(C)C)O[C@@H]2C2CC2)N(Cc2ccco2)C1=O,-1.6%
21,N#Cc1ccccc1-n1c(N)c(C(=O)N2CCCC2)sc1=S,12.5%
22,NS(=O)(=O)c1ccc(NC(=S)NNC(=O)c2cccs2)cc1,0.74%
23,Cc1ccc(S(=O)(=O)NCCC(c2ccccc2)c2ccccc2)cc1C(=O)O,-5.2%

row,Compound,inhibition
1,Cc1cccc(N2CCN(C(=O)/C=C/c3ccco3)CC2)c1C,29.9% (active)
2,NC(=O)c1c(Nc2nc3c(F)cccc3s2)sc2c1CCCC2,48.8% (active)
3,CC(=O)Oc1ccc(N(C(C)=O)S(=O)(=O)c2ccc3ccccc3c2)cc1Br,-3.71%
4,COC(=O)[C@@]12C[C@@H](CC(=O)NCCCCc3ccccc3)C(=O)N(CCc3ccc(OC)c(OC)c3)C1=CCC(C)(C)C2,3.69%
5,CCN(CC)C(=O)CC[C@@H]1CC[C@]2(CCCN(S(=O)(=O)C3CCCCC3)C2)O1,8.38%
6,O=C(O)c1cc(S(=O)(=O)N2CCCCCC2)c(Cl)cc1Cl,-2.22%
7,CC(C)(C)C1C/C(=C/c2ccco2)C(=O)/C(=C/c2ccco2)C1 (centres undefined),24.6% (active)
8,COc1cccc(-c2nn(-c3ccccc3)cc2/C=C(\C#N)C(=O)NCCCn2ccnc2)c1,-2.79%
9,CCO/C([O-])=N/c1c[n+](N2CCOCC2)no1,-1.72% and 4.84%
10,CCCCCN(C(=O)NC(=O)Nc1ccccc1OC)S(C)(=O)=O,5.33%
11,COC(=O)c1cccnc1NC(=S)NC(C)C,-1.9%
12,O=C(N1CCOCC1)N1CC[C@H]2[C@H](CCCN2Cc2ccc(F)cc2)C1,5.12%
13,CCCCNC(=O)C[C@H]1C[C@@]2(C(=O)OC)C(=C[C@H](COCc3ccccc3)O[C@@H]2C)N(Cc2ccc(Cl)cc2Cl)C1=O,-3.14%
14,C#CCN([C@@H](C)C(=O)OCC)S(=O)(=O)c1ccc(Br)cc1F,-2.15%
15,CC(C)CNC(=O)COC(=O)/C=C/c1ccco1,3.56%
16,C=CCNC(=S)NNC(=O)COc1c(Cl)cc(Cl)cc1Cl,1.94%
17,Cc1cc2nc3c(=O)[nH]c(=O)nc-3n(C[C@H](O)[C@H](O)[C@H](O)CO)c2cc1C,85.4% (active)
18,Cc1cc(NS(=O)(=O)c2ccc(NC(=O)CSc3nnc(SCc4ccc(F)cc4)s3)cc2)nc(C)n1,1.42%
19,CNC(=O)NC(=O)CSc1nnc(-c2ccc(F)cc2)n1CC1CCCO1 (centres undefined),2.71%
20,Cc1ccc(/C=C(\C#N)C(=O)Nc2cccc3ncccc23)o1,24.4% (active)
